This passage reports cytotoxicity call results from the antibiotic and cytotoxicity screens of Wong et al. (2023).

The whole screen tested about 39,000 compounds, of which about 1,500 (3.8%) were called active. What follows is part of a selection rich in actives, with near analogues and random picks from the rest.

In this assay the test system is HSkMC (human skeletal muscle cells). Description: cytotoxicity call (relative viability < 0.9). The conditions noted are these: 10 µM.
As to `C[C@H](CO)N1C[C@H](C)[C@@H](CN(C)Cc2ccc(Oc3ccccc3)cc2)Oc2ccc(NC(=O)Nc3ccc(F)cc3)cc2CC1=O`, the cytotoxicity call was “inactive”.
With `Cc1noc(C)c1S(=O)(=O)Nc1ccc2c(c1)C(=O)N([C@@H](C)CO)C[C@H](C)[C@H](CN(C)S(=O)(=O)c1cn(C)cn1)O2`, the cytotoxicity call was “inactive”.
As for `C[C@H]1CN([C@@H](C)CO)C(=O)Cc2cc(NC(=O)CCCCCC(=O)Nc3ccccc3N)ccc2O[C@@H]1CN(C)Cc1ccc(Cl)c(Cl)c1`, the cytotoxicity call is “inactive”.
As to `C[C@@H]1CN([C@@H](C)CO)C(=O)c2cc(NC(=O)Nc3ccc(F)cc3)ccc2O[C@@H](C)CCCCO[C@@H]1CN(C)S(=O)(=O)c1ccccc1`, the cytotoxicity call is “inactive”.
For `COC(=O)c1c2oc(c1C(=O)OC)C(=O)N(C)Cc1cn(nn1)C[C@H](Cc1ccccc1)NC(=O)N[C@H](CO)CC2` the value was “inactive”.
For `C[C@@H]1CN([C@@H](C)CO)C(=O)c2cccc(NC(=O)Nc3ccccc3)c2O[C@@H]1CN(C)Cc1ccc(Cl)c(Cl)c1` the value was “inactive”; for `Cc1ccc(S(=O)(=O)N(C)C[C@@H]2Oc3ccc(NS(=O)(=O)c4cccs4)cc3CC(=O)N([C@@H](C)CO)C[C@H]2C)cc1`, “inactive”.
As for `COc1ccc(NC(=O)N(C)C[C@@H]2Oc3ccc(NC(=O)CCCCCC(=O)Nc4ccccc4N)cc3C(=O)N([C@H](C)CO)C[C@@H]2C)cc1`, the cytotoxicity call is “inactive”.
The result for `C[C@@H]1CN([C@@H](C)CO)C(=O)c2cccc(NS(=O)(=O)c3cn(C)cn3)c2O[C@H]1CN(C)C(=O)Nc1ccc2c(c1)OCO2` reads “inactive”.
The result for `C[C@H](CO)N1C[C@H](C)[C@H](CN(C)Cc2ccc3c(c2)OCO3)OCCCC[C@H](C)Oc2ccc(NC(=O)Cc3ccccc3)cc2C1=O` reads “inactive”; that for `C[C@@H]1CCCCO[C@H](CN(C)C(=O)c2ccncc2)[C@@H](C)CN([C@H](C)CO)C(=O)c2cc(NC(=O)CCCCCC(=O)Nc3ccccc3N)ccc2O1`, “inactive”; that for `C[C@H](CO)N1C[C@H](C)[C@@H](CN(C)Cc2ccc(C(F)(F)F)cc2)OCCCC[C@H](C)Oc2ccc(NC(=O)NC3CCCCC3)cc2C1=O`, “active”.
The result for `COc1ccc(CN(C)C[C@@H]2OCCCC[C@@H](C)Oc3ccc(NC(=O)Nc4c(C)noc4C)cc3C(=O)N([C@H](C)CO)C[C@@H]2C)cc1` reads “inactive”.
As to `CC(C=CC=C(C)C=CC(=O)C1(C)CC(O)CC1(C)C)=CC=CC=C(C)C=CC=C(C)C=CC1=C(C)CC(O)CC1(C)C` (stereo not given), the cytotoxicity call is “inactive”.
For `C=C(C)C1CCC2(CO)CCC3(C)C(CCC4C5(C)CCC(O)C(C)(C)C5CCC43C)C12` (stereo not given) the value was “active”; for `O=C(CN1CCOCC1)N[C@@H]1CC[C@@H](CCNC(=O)C2CCC2)O[C@@H]1CO`, “inactive”.
As for `O=c1[nH]c2ccc(F)cc2[nH]1`, the cytotoxicity call was “inactive”.
Turning to `C=CCC[C@H](Cc1ccc(F)cc1)C(=O)OC[C@H](Cc1c[nH]c2ccccc12)NC(=O)[C@@H](CC=C)CC(=O)N(CCO)Cc1ccccc1`, the cytotoxicity call is “active”.
For `COc1ccc(C[C@H]2c3cc(OC)c(OC)cc3CC[N@+]2(C)CCC(=O)OCCCCCOC(=O)CC[N@+]2(C)CCc3cc(OC)c(OC)cc3[C@@H]2Cc2ccc(OC)c(OC)c2)cc1OC` the value was “inactive”.
For `C[C@@H]1CCCCO[C@@H](CN(C)Cc2ccc(Cl)c(Cl)c2)[C@H](C)CN([C@@H](C)CO)C(=O)c2cc(NS(=O)(=O)c3ccccc3)ccc2O1` the value was “active”; for `C[C@H]1CCCCO[C@@H](CN(C)C(=O)Nc2cccc3ccccc23)[C@@H](C)CN([C@@H](C)CO)C(=O)c2cc(NC(=O)C3CCCCC3)ccc2O1`, “inactive”.
As to `C[C@@H]1CN([C@@H](C)CO)C(=O)c2cc(NS(=O)(=O)c3ccccc3)ccc2O[C@@H]1CN(C)Cc1ccc(Oc2ccccc2)cc1`, the cytotoxicity call is “inactive”.
Take `C[C@H](CO)N1C[C@H](C)[C@@H](CN(C)C(=O)Nc2ccc(F)cc2)Oc2ccc(NC(=O)Nc3ccc(C(F)(F)F)cc3)cc2CC1=O`: the cytotoxicity call was “inactive”.
In the case of `C[C@H]1CN([C@@H](C)CO)C(=O)c2cc(NC(=O)Nc3cccc4ccccc34)ccc2O[C@@H]1CN(C)Cc1ccc(-c2ccccc2)cc1`, the cytotoxicity call is “active”.
For `COc1ccc(NC(=O)Nc2ccc3c(c2)C(=O)N([C@H](C)CO)C[C@@H](C)[C@@H](CN(C)C(=O)NC(C)C)OCCCC[C@H](C)O3)cc1` the value was “inactive”.
In the case of `COc1ccccc1CNC(=O)C[C@H]1C[C@H]2c3cc(NC(=O)C4CCOCC4)ccc3O[C@H]2[C@@H](CO)O1`, the cytotoxicity call was “inactive”.
For `C[C@H](CO)N1C[C@H](C)[C@@H](CN(C)S(=O)(=O)c2ccccc2F)Oc2cc(-c3ccncc3)ccc2S1(=O)=O` the value was “inactive”; for `NC(=O)NC(=O)C[n+]1ccc(/C=N/O)cc1`, “inactive”; for `C[C@@H]1CCCCO[C@@H](CN(C)CC2CC2)[C@H](C)CN([C@@H](C)CO)C(=O)c2cc(NC(=O)Nc3ccc(C(F)(F)F)cc3)ccc2O1`, “inactive”.
For `Cc1noc(C)c1NC(=O)Nc1ccc2c(c1)C(=O)N([C@H](C)CO)C[C@H](C)[C@@H](CN(C)Cc1ccc(Oc3ccccc3)cc1)O2` the value was “inactive”.
The result for `C[C@@H]1CCCCO[C@@H](CN(C)Cc2ccc(C(F)(F)F)cc2)[C@@H](C)CN([C@H](C)CO)C(=O)c2cc(NS(=O)(=O)c3ccccc3)ccc2O1` reads “inactive”; that for `C[C@@H]1CCCCO[C@H](CN(C)C(=O)C2CCCCC2)[C@H](C)CN([C@H](C)CO)C(=O)c2cc(NS(=O)(=O)c3ccc(Cl)cc3)ccc2O1`, “inactive”.
On to `COc1ccc(S(=O)(=O)Nc2ccc3c(c2)C(=O)N([C@H](C)CO)C[C@@H](C)[C@H](CN(C)Cc2ccc(Cl)c(Cl)c2)O3)cc1`, for which the cytotoxicity call is “active”.
The result for `COc1ccc(S(=O)(=O)Nc2cccc3c2O[C@H](CN(C)S(=O)(=O)c2cn(C)cn2)[C@@H](C)CN([C@@H](C)CO)C3=O)cc1` reads “inactive”.
For `COc1ccc(OC)c(CCNC(=O)CN)c1` the value was “inactive”; for `COc1ccc2c3c([nH]c2c1)[C@H](CO)N(C[C@]13CCN(CC1)CC1CCCC1)C(=O)CN1CCOCC1`, “inactive”.
For `C[C@@H]1CN([C@H](C)CO)C(=O)c2cc(NC(=O)Nc3ccccc3)ccc2O[C@@H]1CN(C)C(=O)Nc1cccc2ccccc12` the value was “active”; for `O=C(OC[C@H]1O[C@@H](OC(=O)c2cc(O)c(O)c(O)c2)[C@H](OC(=O)c2cc(O)c(O)c(O)c2)[C@@H](OC(=O)c2cc(O)c(O)c(O)c2)[C@@H]1OC(=O)c1cc(O)c(O)c(O)c1)c1cc(O)c(O)c(O)c1`, “active”.
Consider `C[C@@H]1O[C@H](O[C@H]2[C@H](OC(=O)[C@]34CCC(C)(C)C[C@@H]3C3=CC[C@@H]5[C@@]6(C)CC[C@H](O[C@@H]7O[C@@H](C)[C@H](O[C@@H]8OC[C@@H](O)[C@H](O)[C@H]8O)[C@@H](O)[C@H]7O)C(C)(C)[C@@H]6CC[C@@]5(C)[C@]3(C)C[C@@H]4O)OC[C@H](O)[C@H]2O)[C@H](O)[C@H](O)[C@H]1O[C@@H]1O[C@H](CO)[C@@H](O)[C@H](O)[C@H]1O`, for which the cytotoxicity call was “inactive”.
For `C[C@@H]1CCCCO[C@@H](CN(C)Cc2ccc(Cl)c(Cl)c2)[C@@H](C)CN([C@@H](C)CO)C(=O)c2cc(NC(=O)NC3CCCCC3)ccc2O1` the value was “inactive”; for `C[C@@H]1CN([C@@H](C)CO)C(=O)c2cc(NC(=O)Nc3ccc(C(F)(F)F)cc3)ccc2O[C@@H]1CN(C)S(=O)(=O)c1ccc(F)cc1`, “inactive”.
For `C[C@@H]1CN([C@@H](C)CO)C(=O)Cc2cc(NC(=O)Nc3ccc(C(F)(F)F)cc3)ccc2O[C@@H]1CN(C)Cc1ccc(C(F)(F)F)cc1` the value was “active”.
The result for `C[C@@H]1CN([C@@H](C)CO)C(=O)Cc2cc(NC(=O)Cn3cnnn3)ccc2O[C@H]1CN(C)S(=O)(=O)c1cn(C)cn1` reads “inactive”.
Take `C[C@@H]1CCCCO[C@@H](CN(C)CC2CCCCC2)[C@H](C)CN([C@@H](C)CO)C(=O)c2cc(NC(=O)Nc3cccc4ccccc34)ccc2O1`: the cytotoxicity call is “inactive”.
For `CC(=O)Nc1ccc(S(=O)(=O)CCO)cc1` the value was “inactive”.
For `C[C@H](CO)N1C[C@H](C)[C@@H](CN(C)C(=O)Nc2cccc3ccccc23)OCCCC[C@H](C)Oc2ccc(NC(=O)C3CCCCC3)cc2C1=O` the value was “inactive”; for `Cc1cc(C(=O)Nc2cccc3c2O[C@H](CN(C)C(=O)Nc2c(C)noc2C)[C@H](C)CN([C@@H](C)CO)C3=O)n(C)n1`, “inactive”; for `C[C@@H]1CN([C@H](C)CO)C(=O)c2cc(NC(=O)Nc3ccc(F)cc3)ccc2O[C@@H]1CN(C)Cc1ccc(C(F)(F)F)cc1`, “inactive”.
On to `CC(C)NC(=O)N(C)C[C@@H]1Oc2ccc(NC(=O)C3CCCCC3)cc2C(=O)N([C@@H](C)CO)C[C@H]1C`, for which the cytotoxicity call was “inactive”.
For `COCC#Cc1cnc2c(c1)C(=O)N([C@@H](C)CO)C[C@H](C)[C@H](CN(C)C(=O)Nc1ccccc1OC)O2` the value was “inactive”.
